Source: PubChem BioAssay (NCI)
This is part of a sample that, as a whole, favours compounds with a hit. Of some 79,000 tested, about 15% had one in any assay. Unmarked numbers belong to inactive results. Active and inactive are the calls of the source. No stated cut-off is given here; in the data, active means growth inhibition above about 70%; inactive means the rest.

Columns and labels:
[1] = NCI Yeast Anticancer Drug Screen. Data for the rad50 strain (AID 155);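 further: 0% = growth of vehicle-only cultures of the same strain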; conditions: S. cerevisiae rad50 strain growth inhibition; at 50.0 µM; stronger effect = higher value
How it was run: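 Cells are treated with compound, grown, and their growth is then scored against vehicle-only cultures of the same repair-deficient yeast strain.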

[2] = NCI Yeast Anticancer Drug Screen. Data for the mec2-1 strain (AID 157); conditions: S. cerevisiae mec2-1 strain, at 50.0 µM, stronger effect = higher value
How it was run: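 Compounds were applied to mec2-1 yeast cells. Their growth was then compared with that of vehicle-treated cultures to give growth inhibition.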

[3] = NCI Yeast Anticancer Drug Screen. Data for the sgs1 mgt1 strain (AID 161);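 further: 0% = growth of cultures given vehicle only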; conditions: S. cerevisiae sgs1 mgt1 strain, at 50.0 µM, stronger effect = higher value
How it was run: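 Yeast cells carrying a defined DNA-repair defect were exposed to test compounds. Growth inhibition was measured relative to vehicle-treated controls.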

[4] = NCI Yeast Anticancer Drug Screen. Data for the cln2 rad14 strain (AID 165);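 further: 0% = growth equal to vehicle treated cultures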; conditions: S. cerevisiae cln2 rad14 strain, at 50.0 µM, stronger effect = higher value
How it was run: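 Strain: cln2 rad14 yeast, altered in cell cycle control and DNA damage repair. Read-out: growth inhibition vs vehicle.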

[5] = NCI Yeast Anticancer Drug Screen. Data for the bub3 strain (AID 167); conditions: S. cerevisiae bub3 mutant strain, at 50.0 µM, stronger effect = higher value
How it was run: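 Part of a panel of yeast mutants defective in DNA damage repair or cell cycle regulation. Each strain is grown with compound, and inhibition is calculated relative to solvent-treated cultures.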

[6] = NCI Yeast Anticancer Drug Screen. Data for the mlh1 rad18 strain (AID 175); conditions: S. cerevisiae mlh1 rad18 strain growth inhibition; at 50.0 µM; stronger effect = higher value
How it was run: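 A repair-deficient yeast strain is exposed to test compound, and growth is scored relative to vehicle-treated controls.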

| Compound | growth inhibition [1] | growth inhibition [2] | growth inhibition [3] | growth inhibition [4] [%] | growth inhibition [5] | growth inhibition [6] |
| --- | --- | --- | --- | --- | --- | --- |
| CC1CN(N)C(=O)O1 (stereo unspecified) | -3.9% | -18.4% | -19% | 2.9 | 2.6% | -21.9% |
| CCCCCCC(CC)C(N)=O (stereo unspecified) | 9.1% | 7.8% | -4.1% | -7.8 | -8.15% | -7.6% |
| Cc1ccc(S(=O)(=O)C(Sc2ccccc2)=S=NC(C)(C)C)cc1 | 89.8% (active) | 81.5% (active) | 89.3% (active) | 53.4 | 81.8% (active) | 91.8% (active) |
| O=C(Cn1c2c(c3ccccc31)CCCC2)N1CCCC1 | -11.8% | -39.9% | 0.05% | 2.75 | 7.05% | -23.7% |
| O=[N+]([O-])c1ccsc1Cl | -7.85% | -3.6% | -14.6% | -40.2 | -4.1% | -5.05% |
| CCOC(=O)[C@H](Cc1ccccc1)NC(=O)c1nc[nH]c1[N+](=O)[O-] | -10.1% | -9.25% | -31.1% | 5.6 | 1.2% | -34% |
| O=[N+]([O-])c1cccc(NSNc2cccc([N+](=O)[O-])c2)c1 | 18.1% | 23.9% | 25.6% | 23.1 | 6.45% | 11% |
| N=c1c(-c2ccccc2)cc2ccccc2n1O | 7.6% | 10.3% | -6.95% | -0.1 | -5.35% | -5.25% |
| O=C1NC2(CCN(CCc3ccccc3)CC2)Oc2ccccc21 | 28.9% | -10.2% | 15.7% | 17.6 | 11.5% | 11.1% |
| Cc1cc([N+](=O)[O-])ccc1NC(=O)c1c(Cl)c(Cl)c(C(=O)Nc2ccc([N+](=O)[O-])cc2C)c(Cl)c1Cl | 38.5% | 28.1% | 34.9% | -34 | 7.9% | 45.1% |
| COc1cc2c(c([N+](=O)[O-])c1)NC(=O)CC(C)S2 (stereo unspecified) | -48.8% | -6.25% | 21.9% | -9.4 | 17.4% | -3.45% |
| COc1ccc(Cc2cc3c(cc2OCCOC(C)=O)OCO3)cc1 | 16.8% | 11.3% | 10.4% | 0.05 | 15.2% | 23.4% |
| CC(=O)OCCS(=O)Cc1ccccc1 (stereo unspecified) | -36.9% | -16.5% | -9.05% | -41.4 | 3.6% | 3.15% |
| O=C1C(=O)c2ccccc2C(O)=C1CCCc1ccc(S(=O)(=O)c2ccccc2)cc1 | 2.35% | 11.8% | 0.7% | 55.1 | 16.2% | 9.2% |
| CCOC(=O)C1=C(NC(C)(C)C)OC/C1=N\NC(=O)Cc1ccccc1 | 42.8% | -3.6% | 21.2% | 16.6 | 26.2% | 28.1% |
| C[CH2][Sn]([CH2]C)([O][P+](=O)C[Si](C)(C)c1ccccc1)[O][P+](=O)C[Si](C)(C)c1ccccc1 (stereo unspecified) | 3.8% | 29.6% | 12.7% | -3.55 | -3.35% | 17.9% |
| ClCCCOc1ccccc1 | 21.5% | 23.2% | 22.6% | 8.55 | -5.25% | 11.6% |
| Nc1ncc(Cl)c(NCC2(CO)CC(CCc3ccccc3)C2)n1 (stereo unspecified) | -4.7% | -19.1% | -11.6% | -1.15 | -37% | 2.35% |
| COc1ccc([N+](=O)[O-])c2c1CONC2(C)C(=O)O (stereo unspecified) | 8.95% | 16.2% | 8.2% | -4.95 | 3.75% | 16.2% |
| NCCCNCCCCNC(=O)C(O)NC(=O)CC(O)CCCCN=C(N)N (stereo unspecified) | -1.45% | -0.6% | -22.7% | 16.8 | -2.85% | -24.1% |
| CC(=NC1CCCCC1)c1ccccc1O | 24.4% | -11.1% | -3.35% | -23.9 | 13.6% | 16.8% |

| Compound | growth inhibition [1] | growth inhibition [2] | growth inhibition [3] | growth inhibition [4] [%] | growth inhibition [5] | growth inhibition [6] |
| --- | --- | --- | --- | --- | --- | --- |
| CN(/N=C/c1ccccn1)C1=NCCCN1 | -20.2% | -22% | -23% | 5.35 | -5.4% | -27% |
| O=C1c2cccc3cc([N+](=O)[O-])cc(c23)C(=O)N1CC1CCCO1 (stereo unspecified) | 75.3% (active) | 15.8% | 30.6% | 18.1 | 26.1% | 3.15% |
| COc1ccccc1NS(=O)(=O)c1ccc2ncn(NS(=O)(=O)c3ccc(Cl)cc3)c(=O)c2c1 | 27.5% | 15.7% | 30.1% | 0.05 | 26% | 18.1% |
| Cc1csc2n(C)c(=O)c3ccccc3[n+]12 | 16.8% | 9.4% | -20.4% | 4.65 | -1.75% | 32.8% |
| c1ccc2[nH]c3c(N=NC4=NCCN4)c4ccccc4c-3nc2c1 | -10.5% | -56.2% | 10.1% | -5.85 | -15.3% | 12.8% |
| C=CCSC(C)=O | -3.4% | -0.05% | 13.9% | 7.6 | -7.8% | -6.8% |
| c1ccc(OB(Oc2ccccc2)Oc2ccccc2)cc1 | 12.2% | 6.65% | -7.25% | -39 | 4.2% | -6.7% |
| CCC1c2ccccc2[C@H]2C(c3ccccc3)=NN(c3ccccc3)[C@H]2N1CC (stereo partly specified) | 26.6% | -5.05% | -0.7% | -2.9 | 1.5% | 40.5% |
| O=C(O)c1c(I)cc(I)c(O)c1I | -1% | -13.5% | 1.75% | 7.65 | 10.9% | -6.9% |
| O=C(CC(c1ccccc1)C(Br)[N+](=O)[O-])c1ccccc1 (stereo unspecified) | 27.6% | -0.35% | 36.6% | -9.9 | 40% | 32.4% |
| CC12CC3C(CC1O2)C3(C)C (stereo unspecified) | -30.2% | -19.6% | -32.8% | 2.5 | 1.35% | -43.2% |
| CC1OC(=O)/C(=C\N(C)C)C1=O (stereo unspecified) | 1.25% | 9% | 13.2% | 42.5 | 7.75% | 8.6% |
| Nc1cccc2c1C(=O)c1cccc(N)c1C2=O | 7.65% | 16.4% | 8.4% | -7.35 | 8.2% | 21.9% |
| N#Cc1c2nc3ccccc3nc2n2ccccc12 | 0.7% | 19.4% | -18.9% | 1.25 | 1.15% | 53.8% |
| Nn1c(SSSSc2nnc(-c3ccccc3)n2N)nnc1-c1ccccc1 | -12.8% | 3.85% | -27.2% | -19.7 | 14.6% | 4% |
| O=C(CO)c1ccccc1 | -11.9% | 10.3% | -3.8% | 25.6 | 4% | 19.6% |
| O=C(CBr)OCCC1CCCCC1 | 49.2% | 4.7% | 47.9% | -36.5 | 3.05% | 32.5% |
| [Cu+2].[Cu+2].c1ccc2c(c1)-c1nc-2nc2[n-]c(nc3nc(nc4[n-]c(n1)c1ccccc41)-c1ccccc1-3)c1cc3c4nc5nc(nc6[n-]c(nc7nc(nc([n-]4)c3cc21)-c1ccccc1-7)c1ccccc61)-c1ccccc1-5 | -1.75% | -9.45% | 11.1% | -40.3 | -11.1% | 11.3% |
| Fc1cccc(C2ON=C(c3ccccc3)N2C23CC4CC(CC(C4)C2)C3)c1 (stereo unspecified) | 4.9% | -1.85% | 6.1% | 36.8 | -8.35% | 33.9% |
| O=[N+]([O-])c1cc2c(cc1Br)C1C(C3C2C2(Cl)C(Cl)=C(Cl)C3(Cl)C2(Cl)Cl)C2(Cl)C(Cl)=C(Cl)C1(Cl)C2(Cl)Cl (stereo unspecified) | 31.7% | 5.4% | 24.6% | 11.8 | 11.2% | 8.1% |
